Data taken from publication PMC5540273 (PLoS ONE, 2017).

How the values were obtained:
Conditions in all cases: concentration: 1 μM, replicates: in singlicate; n = 1
NEK11 = test system: NEK11
NEK1 = test system: NEK1
NEK2 = test system: NEK2
NEK3 = test system: NEK3
NEK4 = test system: NEK4
NEK5 = test system: NEK5
NEK6 = test system: NEK6
NEK7 = test system: NEK7
NEK9 = test system: NEK9
NIK = test system: T1, NIK
T1 construct: gene MAP3K14
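Further: KINOMEscan kinase panel screen.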

| SMILES | %Inh (NEK11) [%] | %Inh (NEK1) [%] | %Inh (NEK2) [%] | %Inh (NEK3) [%] | %Inh (NEK4) [%] | %Inh (NEK5) [%] | %Inh (NEK6) [%] | %Inh (NEK7) [%] | %Inh (NEK9) [%] | %Inh (NIK) [%] |
| --- | --- | --- | --- | --- | --- | --- | --- | --- | --- | --- |
| Cc1ccc(C(=O)N2CC[C@@H](O)C2)cc1-n1c(C)cc(OCc2ccc(F)cc2F)c(Br)c1=O | 0 | 0 | 0 | 31 | 0 | 0 | 0 | 0 | 0 | 0 |
| O=C(Nc1cccc(-c2nn3ncccc3c2-c2ccnc(Nc3ccccc3)n2)c1)c1c(F)cccc1F [GSK198271] | 0 | 3 | 21 | 11 | 4 | 0 | 0 | 0 | 8 | 0 |
| CN1CCN(CCCNc2nccc(-c3c(-c4ccc(F)cc4)nn4cc(C(F)(F)F)ccc34)n2)CC1 [GW621581] | 14 | 0 | 14 | 0 | 0 | 0 | 0 | 11 | 0 | 18 |
| O=C(Nc1cccc(Oc2ccc3nc(NC(=O)C4CC4)cn3n2)c1)c1ccccc1C(F)(F)F | 0 | 9 | 12 | 26 | 0 | 9 | 0 | 0 | 0 | 0 |
| Cn1cc(-c2ccc3c(c2)CCN3C(=O)Cc2cccc(F)c2)c2c(N)ncnc21 [GSK2603358] | 8 | 31 | 73 | 11 | 22 | 28 | 0 | 0 | 0 | 23 |
| Cl.c1ccc(-c2ccc3c(Nc4ccc5[nH]ncc5c4)ccnc3c2)nc1 [GW440137] | 0 | 0 | 0 | 11 | 0 | 13 | 0 | 0 | 7 | 10 |
| FC(F)(F)c1ccc(/C=C/c2cncnc2Nc2ccc3[nH]c(Cc4ccccc4)nc3c2)cc1 [GW709199] | 9 | 0 | 0 | 30 | 0 | 23 | 13 | 0 | 2 | 0 |
| COc1cc(Nc2nccc(N3CCC(NC(=O)Nc4cccc(C(C)=O)c4)C3)n2)cc(OC)c1OC (stereo not drawn) [GSK1379753] | 0 | 58 | 43 | 41 | 30 | 100 | 1 | 45 | 27 | 5 |
| COc1ccc(CNC(=O)NC2CCN(c3ccnc(Nc4ccc(F)cc4)n3)CC2)cc1 [GSK1379788] | 2 | 0 | 0 | 12 | 0 | 13 | 0 | 0 | 0 | 12 |
| O=c1[nH]cc(-c2ccc(N3CCOCC3)cc2)c2sc(-c3cn[nH]c3)cc12 [GSK2276055] | 0 | 19 | 19 | 16 | 0 | 0 | 0 | 39 | 53 | 17 |
| CCn1c(-c2nonc2N)nc2c(C#CC(C)(C)O)ncc(OCCCCN)c21.O=C(O)C(F)(F)F.O=C(O)C(F)(F)F [GSK507274] | 50 | 0 | 34 | 5 | 34 | 11 | 1 | 0 | 0 | 68 |
| Nc1ncc(-c2cccnc2)c2scc(-c3ccc4c(c3)CCN4C(=O)Cc3ccccc3)c12 [GSK683281] | 44 | 0 | 70 | 1 | 17 | 22 | 8 | 19 | 28 | 4 |
| COc1cc(Nc2ncc3c(C)nc(-c4cc5ccccc5[nH]4)n3n2)cc(OC)c1OC [GW869516] | 86 | 16 | 70 | 89 | 41 | 99 | 99.6 | 99.7 | 90 | 0 |
| Cl.NC(=O)c1cccc(Nc2nccc(Nc3ccc(Oc4c(Cl)cccc4Cl)c(Cl)c3)n2)c1 [GW659009] | 0 | 0 | 1 | 87 | 3 | 26 | 86 | 5 | 6 | 14 |
| COc1cccc(C2=C(Nc3ccc(Cl)c(C(=O)O)c3)C(=O)NC2=O)c1 [SB-390769] | 27 | 0 | 0 | 7 | 38 | 3 | 0 | 0 | 0 | 21 |
